# From PubChem
# S2 tox – cell viability loss in ATXN counter-screen; S2 cells (HEK-293 line with an ATXN2-luciferase reporter) viability, CellTiter-Fluor protease fluorescence, 24 h; Potency, µM (doses to about 56.7 µM), hits mostly cytotoxic; 400,000 tested, 0.49% active; further: nearly all actives have a fitted effect of over 40% in size
# TGFb SMAD3 inh – TGF-b pathway inhibition; HepG2 CAGA-GFP TGF-b/SMAD3 reporter, GFP fluorescence, 18 h; TGF-beta stimulated, 500 pg/mL final; AID 588855; 410,000 tested, 1.2% active; Potency, µM (series often up to 46.1 µM), without a hit: at the top dose activity, negative = inhibition, usual class: inhibitors; further: on the % scale 0 is the no-effect control and ±100 the full control effect; nearly all actives have a fitted effect of over 65% in size
#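 Smad-responsive CAGA-GFP expression was quantified in HEPG2 cells exposed to compounds and 500 pg/mL final TGF-beta for 18 h at 37 degrees C; unstimulated wells defined full inhibition.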
# TDP1 cell CPT – growth inhibition of DT40 Tdp1-/-;hTDP1 cells with camptothecin (screen for TDP1 inhibitors); chicken DT40 Tdp1-/-;hTDP1 cells + 20 nM CPT, ATP luminescence, 48 h; Potency, µM (top dose mostly 46.2 µM), for the others: top-dose activity change, negative = growth inhibition, hits mostly inhibitors; 420,000 tested, 12% active; AID 686979; further: on the % scale 0 is the no-effect control and ±100 the full control effect; nearly all actives have a fitted effect of over 55% in size
#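 Cell growth measured by CellTiter-Glo luminescence after a minimum 48 h, 37 C compound exposure with 20 nM CPT in Tdp1-knockout DT40 cells stably expressing hTDP1, seeded 400/well; qHTS titration format.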
# TDP1 cell noCPT – qHTS for Inhibitors of human tyrosyl-DNA phosphodiesterase 1 (TDP1): qHTS in cells in absence of CPT | DT40 Tdp1-/- hTDP1 cells, no CPT, ATP luminescence, 48 h | Potency, µM (titrated, usually from 46.2 µM), without a hit: at the top dose activity change, negative = growth inhibition, most hits filed as inhibitors | 420,000 tested, 15% active | AID 686978, 2013; further: on the % scale 0 is the no-effect control and ±100 the full control effect; nearly all actives have a fitted effect of over 55% in size
#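 Stably hTDP1-transfected Tdp1-null chicken DT40 cells were treated with library compounds minus camptothecin and grown for at least 48 hr at 37 °C, after which cellular ATP was quantified by luminescence.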
# ATXN2 expr inh – ATXN2 expression inhibition | HEK-293 ATXN2-luciferase reporter, luminescence, 24 h | Potency, µM (doses to about 57 µM), for inactives: at the top dose activity change, negative = inhibition, actives largely listed as inhibitors | 360,000 tested, 0.72% active | AID 1745845; further: on the % scale 0 is the no-effect control and ±100 the full control effect; nearly all actives have a fitted effect of over 55% in size
#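 ATXN2-luciferase reporter cells (luciferase flanked by upstream and downstream ATXN2 gene portions) were treated 24 h at 37 °C with compounds at up to 57 uM. SteadyGlo luminescence gave expression; GF-AFC fluorescence gave viability.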
# HepG2 viability – kills HepG2 cells in TGF-b inhibitor counter-screen; Potency, µM (doses to about 46.1 µM), inactives show at the highest dose activity change, negative = cytotoxicity, usual class: cytotoxic; 410,000 tested, 0.76% active; HepG2 CAGA-GFP viability, ATP luminescence, 18 h
#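 HepG2 CAGA-GFP cells (1000/well, DMEM with 1% FBS) received compound, then TGF-beta at 500 pg/mL final, and were incubated 18 hours at 37 degrees C. Viability was read by CellTiter-Glo luminescence. Media-only wells were set as complete cell-killing and DMSO as no toxicity.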
# Starred values were filed as active, the others as inactive; i = inactive; ? = inconclusive; / = no result shown; ! = repeats disagree; [ ] = remark or other dose. A selection: hits, their analogues and other compounds. The true share with any hit is near 17%. The call rests on the fitted dose curve; in most records, active means well fitted curve in the direction sought with a large enough effect; inconclusive means small, poorly fitted or top-dose-only effect, or another doubt; inactive means no such curve, though single readings can be large; an effect the other way counts as inactive or inconclusive. Potency means the concentration at half of the fitted maximal effect.
SMILES,S2 tox,TGFb SMAD3 inh,TDP1 cell CPT,TDP1 cell noCPT,ATXN2 expr inh,HepG2 viability
C=C(C)Cn1c(SCC)nc2ccccc2c1=O,i,?,?,10µM*!,12%,-5%
N#Cc1nc(N2CCCCC2)nc(N2CCOCC2)n1,i,-15%,13µM*,16µM*,?,6%
Fc1ccc(-n2c(-c3ccc4ccccc4n3)n[nH]c2=S)cc1,i,-4%,9%,1%,-8%,-31%
NCCCC[C@H]1CN=C(N)N1CCc1cccc2ccccc12,i,17%,1%,-25%,3%,20%
CN=C1S/C(=C\c2ccc(N3CCCC3)c(F)c2)C(=O)N1C,i,-2%,?,?,45%,-13%
CN(C)CCCN(C(=O)CCc1ccccc1)c1nc2ccc(Br)cc2s1,?,16µM*,?,23µM*,25µM*,-102%
Cc1ccc2nc(/C=C/c3cccc(F)c3)ccc2c1,i,-21%,1%,?,38%,-14%
COc1ccc(C2NCCc3c2[nH]c2ccccc32)cc1COc1ccc(F)cc1 (configuration not stated),32µM*,?,?,21µM*,28µM*,11µM*
COc1cc(C(=O)COC(=O)c2cc([N+](=O)[O-])ccc2N2CCOCC2)ccc1OC(F)F,i,-24%,?,?,-8%,-9%
NC(=O)CC(NC(=O)c1ccc(Br)cc1)c1ccc(N2CCCCCC2)c([N+](=O)[O-])c1 (configuration not stated),?,?,16µM*,16µM*,?,-13%
Cc1ccc(OCCn2c(C)nc3ccccc32)cc1,i,-25%,?,?,-15%,-22%
CC(C)Oc1snc(Cl)c1C(N)=O,i,22%,-2%,-22%,-2%,18%
COP(=O)(OC)c1ccc(NCc2cc(O)ccc2O)cc1,i,-12%,4.6µM*,4.1µM*,9%,8%
O=Cc1cccc(Oc2ccc([N+](=O)[O-])cc2[N+](=O)[O-])c1,?,-15%,?,7.3µM*,-9%,-24%
CCN(CC(=O)Nc1ccccc1OC)C(=O)c1ccc(NS(=O)(=O)c2ccc(C(C)=O)cc2)cc1,i,-1%,1%,-14%,0%,4%
O=C(CN1CCOCC1)Nc1ccc(F)cc1,?,6%,-8%,-6%,/,4%
COCCN1C(=O)COc2ccccc2C1C(=O)Nc1c(C)cccc1C (configuration not stated),i,/,0%,-17%,1%,/
COc1ccc(CNc2nc3ccccc3n2Cc2ccccc2)cc1OC,i,?,?,18µM*,-18%,-62%
CCSS(=O)(=O)c1cccc2cccnc12,i,?,15µM*,?,?,-147%
O=C(O)CSc1nnc(Cc2ccccc2)n1-c1ccccc1,i,-3%,-12%,0%,-4%,-7%
Cc1[nH]n(C(N)=S)c(=O)c1N=Nc1ccc(Br)cc1,i,?,23µM*,16µM*,/,-29%
CCOC(=O)N1CCN(C(=O)C[C@@H]2C[C@@]3(C(=O)OCC)CCC=C3N(Cc3ccc4c(c3)OCO4)C2=O)CC1,i,/,-28%,?,7%,/
CC(=O)Nc1ccc(S(=O)(=O)N(C)Cc2cnn(C)c2)cc1,i,10%,-29%,16µM*,-10%,7%
CCN(CC)S(=O)(=O)c1ccc(NC(=O)c2c(C)oc3ncnc(N4CCCCC4)c23)cc1,i,-8%,21µM*,15µM*,-19%,-27%
CN(C(=O)CN1C(=O)S/C(=C\c2ccccc2Cl)C1=O)C1CCS(=O)(=O)C1 (configuration not stated),i,-5%,-22%,19%,1%,-2%
SMILES,S2 tox,TGFb SMAD3 inh,TDP1 cell CPT,TDP1 cell noCPT,ATXN2 expr inh,HepG2 viability
CCSc1nnc(NC(=O)c2ccccn2)s1,/,?,5µM*,3.2µM*,?,-39%
COc1cc2[nH]c(=O)n(CCC(=O)N3CC=C(c4ccccc4)CC3)c(=O)c2cc1OC,i,3%,2%,-3%,-1%,4%
COCc1c(C(=O)OC)nnn1-c1ccc(C(F)(F)F)cc1[N+](=O)[O-],i,0%,18µM*,-10%,14%,-2%
NC(=O)c1ccc[n+]([C@@H]2O[C@H](COP(=O)([O-])OP(=O)(O)OC[C@H]3O[C@@H](n4cnc5c(N)ncnc54)[C@H](O)[C@@H]3O)[C@@H](O)[C@H]2O)c1,i,/,7%[21.1 µM],-18%[21.1 µM],/,/
C[C@H](CO)N1C[C@H](C)[C@@H](CN(C)C(=O)Nc2ccc(F)cc2)Oc2ncc(-c3ccc(F)cc3)cc2C1=O,i,-16%,?,?,6%,-18%
Cn1c(=O)cc(OCCCC(=O)Nc2ccc(F)cc2)c2ccccc21,i,20%,13µM*,15µM*,18%,-41%
Cc1cc(C)c(CSc2ncnc3nc[nH]c23)c(C)c1,i,-12%,-17%,-27%,-20%,-15%
COc1ccc(NC(=O)c2cc(-c3ccccn3)nc3ccccc23)c(OC)c1,i,8%,29µM*,15µM*,-24%,-10%
Cc1ccc(N2C(=S)NC3c4cc(Cl)ccc4OC2(C)C3C(=O)N(C)C)cc1 (configuration not stated),i,0%,-12%,3%,-2%[11.3 µM],-7%
CC1CCc2nc(NC(=O)c3ccco3)sc2C1 (configuration not stated),i,-2%,?,?,11µM*,-40%
